Compound activity (PubChem BioAssay)
Sampled rows, rich in hits. Any-hit rate of the full collection: about 6.4%.
RORg inh: inhibitors of mouse ROR gamma transcriptional activity; P51450; 310,000 tested, 5.4% active; Potency, µM (series often up to 53.6 µM), inactives show at the highest dose activity change, negative = inhibition, usual class: inhibitors; Drosophila S2 Gal4-RORgamma UAS-luciferase reporter, 20 h; note: nearly all actives have a fitted effect of over 60% in size
Target sequence (P51450 whole entry, looked up, the tested form may be a part): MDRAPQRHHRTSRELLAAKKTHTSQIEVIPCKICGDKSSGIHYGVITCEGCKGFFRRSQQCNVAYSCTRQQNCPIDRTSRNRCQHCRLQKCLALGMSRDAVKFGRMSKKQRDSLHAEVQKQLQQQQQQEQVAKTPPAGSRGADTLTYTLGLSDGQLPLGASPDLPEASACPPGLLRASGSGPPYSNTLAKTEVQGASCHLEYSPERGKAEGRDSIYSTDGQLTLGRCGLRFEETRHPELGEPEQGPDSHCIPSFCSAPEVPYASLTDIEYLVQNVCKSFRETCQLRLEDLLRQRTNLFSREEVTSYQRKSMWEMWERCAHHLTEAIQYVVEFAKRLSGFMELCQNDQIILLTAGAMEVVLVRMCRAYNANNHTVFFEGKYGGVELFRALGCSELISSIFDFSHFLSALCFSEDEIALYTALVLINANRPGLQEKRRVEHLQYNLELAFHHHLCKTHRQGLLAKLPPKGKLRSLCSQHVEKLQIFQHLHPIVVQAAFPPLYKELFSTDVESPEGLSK
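Luciferase reporter read in Schneider cells carrying Gal4-RORγ (mouse) and UAS-Photinus luciferase; cells given compound 1 h before 700 uM copper sulfate induction, then incubated 20 h at ambient temperature.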
Luc counter: Kinase-Glo luciferase inhibition (counter-screen) | 200,000 tested, 0.28% active | AID 1379 | Potency, µM (top dose mostly 38.3 µM), for the others: at the top dose activity change, negative = inhibition, actives largely listed as inhibitors | Kinase-Glo luciferase, ATP luminescence, 8 min; note: nearly all actives have a fitted effect of over 60% in size
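Kinase-Glo luciferase light output from ATP and luciferin was measured with 10 uM ATP, within the enzyme's linear range. Buffer: 50 mM imidazole pH 7.2, 50 mM KCl, 7 mM MgCl2, 0.01% Tween 20, 0.05% BSA; luminescence read after 8 min at ambient temperature.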
Gal4-VP16 FLuc: inhibits Gal4-VP16 luciferase reporter, ROR gamma counter-screen. Potency, µM (top dose mostly 53.6 µM), without a hit: at the top dose activity, negative = inhibition, actives largely listed as inhibitors. 310,000 tested, 3.5% active. Drosophila S2 Gal4-VP16 UAS-luciferase, luminescence, 20 h. AID 2546;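 note: Gal4-VP16 expression switched on by copper sulfate through the metallothionein promoter; nearly all actives have a fitted effect of over 50% in size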
The depositor's hits bear a star; [ ] = another dose, or the depositor's remark. Calls come from the whole dose curve; as a rule, active = well fitted curve in the direction sought with a large enough effect; inconclusive = small, poorly fitted or top-dose-only effect, or another doubt; inactive = no such curve, though single readings can be large; an effect the other way counts as inactive or inconclusive. % is set by controls: 0 for no effect and ±100 for the full control effect; potency is the fitted concentration of half-maximal effect.

What do the screens show for `CSc1nn2cc(CCN3CCOCC3)c(-c3ccc(F)cc3)nc2c1C#N`?
RORg inh: 12.6%; Luc counter: 0.3%; Gal4-VP16 FLuc: -12.3%

What do the screens show for `O=C(CCC1CCCCC1)NCCN1C2=NC[C@H](Cc3ccccc3)N2C[C@H]1Cc1ccc(O)cc1`?
RORg inh: 16.8%; Gal4-VP16 FLuc: inconclusive

What do the screens show for `O=C(N/N=C/c1ccc([N+](=O)[O-])cc1)c1cccs1`?
RORg inh: inconclusive; Gal4-VP16 FLuc: -4.1%

What do the screens show for `Cc1cc(C)nc(SCc2nc3ccccc3n2C)n1`?
RORg inh: -15.7%; Luc counter: -1.2%; Gal4-VP16 FLuc: inconclusive

How did S=c1[nH]nc(COc2ccccc2)n1/N=C/c1cccs1 do in these assays?
RORg inh: inconclusive; Luc counter: 5.5%; Gal4-VP16 FLuc: 7.08µM*

Results for O=C(NC1CCCCNC1=O)c1ccccc1 (stereo unspecified) ?
RORg inh: 5.6%; Gal4-VP16 FLuc: -3.0%

Results for COC(=O)N/N=C1\CCCc2c(C)cc(C)cc21 ?
RORg inh: 4.7%; Luc counter: 0.1%; Gal4-VP16 FLuc: -2.7%

What do the screens show for `Cc1ccc(S(=O)(=O)/N=C2/C=C(Sc3ncn[nH]3)C(=O)c3ccccc32)c(C)c1`?
RORg inh: 11.2µM*; Luc counter: -3.9%; Gal4-VP16 FLuc: 5.01µM*

Results for CC(=O)N1CC(C)Oc2ccc(S(=O)(=O)NC(CC(=O)O)c3ccc(C)cc3C)cc21 (stereo unspecified) ?
RORg inh: -1.6%; Gal4-VP16 FLuc: -8.6%

How did O=C(Nc1cc(S(=O)(=O)N2CCCCC2)ccc1Cl)c1ccccc1NS(=O)(=O)c1ccc(F)cc1 do in these assays?
RORg inh: inconclusive; Luc counter: 1.8%; Gal4-VP16 FLuc: 5.62µM*

What do the screens show for `C/C(=N\Nc1cc(N2CCOCC2)nc(C)n1)c1ccc(F)cc1`?
RORg inh: -11.8%; Gal4-VP16 FLuc: 2.7%

How did CCc1cc2c(N=Nc3c(O)[nH]c4ccccc34)ncnc2s1 do in these assays?
RORg inh: -4.9%[10 µM]; Luc counter: -1.3%; Gal4-VP16 FLuc: -7.6%

Results for COc1ccc(-c2cc(C(=O)Nc3cc(OC)cc(C(=O)Nc4cccc(C(F)(F)F)c4)c3)[nH]n2)cc1 ?
RORg inh: 14.7%; Gal4-VP16 FLuc: -5.1%

What do the screens show for `O=C1CS/C(=N/N=C/c2ccccc2OS(=O)(=O)c2ccccc2)N1`?
RORg inh: inconclusive; Luc counter: -2.3%; Gal4-VP16 FLuc: 12.6µM*

What do the screens show for `CCOc1ccc(C(=O)Nc2nnc(C3=COCCO3)o2)cc1`?
RORg inh: 2.51µM*; Gal4-VP16 FLuc: 1µM*

Results for NC(=O)c1ccc(NC(=O)CN2CCN(Cc3ccccc3)CC2)cc1 ?
RORg inh: 2.0%; Gal4-VP16 FLuc: 1.8%

What do the screens show for `O=c1c2cc3c(cc2[nH]c(=S)n1C1CCN(Cc2ccccc2)CC1)OCO3`?
RORg inh: 5.01µM*; Luc counter: -1.9%; Gal4-VP16 FLuc: 3.55µM*

Results for CCCCC(OC(=O)c1ccco1)C(=O)NCc1ccc(C)cc1 (stereo unspecified) ?
RORg inh: 14.2%; Gal4-VP16 FLuc: 2.7%

Results for CCCSc1ccc2nc(-c3ccccc3)cn2c1 ?
RORg inh: 2.24µM*; Luc counter: 10µM*; Gal4-VP16 FLuc: 6.31µM*

Results for COc1ccc(-c2[nH]ncc2/C=N\NC(=O)c2ccc(Br)o2)cc1OC ?
RORg inh: 16.9%; Gal4-VP16 FLuc: -2.3%

How did CC12CCC(C)(c3nc4ccccc4nc31)C2(C)C do in these assays?
RORg inh: -11.7%; Luc counter: -2.8%; Gal4-VP16 FLuc: 1.7%

Results for Cc1cccc(NC(=S)N2CCN(Cc3ccc4c(c3)OCO4)CC2)c1C ?
RORg inh: -109.1%; Luc counter: 0.4%; Gal4-VP16 FLuc: -3.7%[0.365 µM]

Results for CCOc1cc(/C=C/c2ccc3cccc([N+](=O)[O-])c3n2)ccc1O ?
RORg inh: 22.4%; Luc counter: -2.8%; Gal4-VP16 FLuc: -1.7%

What do the screens show for `COc1ccc(OC)c(-n2c(-c3ccccc3)n[nH]c2=S)c1`?
RORg inh: 10µM*; Luc counter: 16.3%; Gal4-VP16 FLuc: inconclusive

How did N#Cc1cccc2c1-c1ccccc1/C2=N/NC(N)=O do in these assays?
RORg inh: -13.1%; Gal4-VP16 FLuc: -22.1%

What do the screens show for `N/C(Cn1cncn1)=N\NC(=O)C(=O)Nc1ccc(Cl)cc1Cl`?
RORg inh: 10µM*; Luc counter: -3.4%; Gal4-VP16 FLuc: inconclusive

How did O=C(Nc1ccnn1C1CCN(C(=O)c2ccc(F)cc2)CC1)C1CCOC1 (stereo unspecified) do in these assays?
RORg inh: 3.9%; Gal4-VP16 FLuc: -7.0%

How did O=C(CCCn1c(=S)[nH]c2ccccc2c1=O)N1CCCCC1 do in these assays?
RORg inh: inconclusive; Luc counter: 2.8%; Gal4-VP16 FLuc: inconclusive

What do the screens show for `N#CC(C#N)=Cc1cnc(N2CCN(c3ccccc3)CC2)s1`?
RORg inh: 9.0%; Gal4-VP16 FLuc: -9.8%

Results for C/C(=N\NC(=O)c1cc(C(C)C)[nH]n1)c1ccco1 ?
RORg inh: inconclusive; Luc counter: 8.91µM*; Gal4-VP16 FLuc: inconclusive

What do the screens show for `CCc1cc2c(=O)n(-c3ccccc3)c(SCC(N)=O)nc2s1`?
RORg inh: inconclusive; Gal4-VP16 FLuc: 6.7%

Results for Cc1cc(NC(=O)/C=C/c2ccc(F)cc2)n(-c2nc3ccccc3[nH]2)n1 ?
RORg inh: 1.26µM*; Luc counter: 0.2%; Gal4-VP16 FLuc: 1µM*

Results for O=C(c1cc(-c2ccc(Cl)c(Cl)c2)on1)N1CCCCCC1 ?
RORg inh: -21.1%; Gal4-VP16 FLuc: 4.6%

What do the screens show for `Cc1ccc(NC(=O)Nc2ccc(F)cc2)nc1`?
RORg inh: 41.7%; Luc counter: 0.6%; Gal4-VP16 FLuc: 15.8%

What do the screens show for `Cn1ccc(C(=O)Nc2ccc3c(c2)OCCO3)n1`?
RORg inh: 7.94µM*; Gal4-VP16 FLuc: inconclusive

Results for C/C(=N\NC(=O)C1CC1)c1ccc(N2CCOCC2)cc1 ?
RORg inh: 1.2%; Luc counter: 4.0%; Gal4-VP16 FLuc: -3.2%

Results for S=C(Nc1ccc(Cl)cc1Cl)NC1CCN(Cc2ccccc2)CC1 ?
RORg inh: inconclusive; Luc counter: -0.8%; Gal4-VP16 FLuc: inconclusive

How did CCCCN1C=CC(=C2C(=O)c3ccccc3C2=O)C=C1 do in these assays?
RORg inh: 27.6%; Luc counter: 1.12µM*; Gal4-VP16 FLuc: -1.8%

Results for O=C(NCc1ccc2c(c1)OCO2)c1cccc([N+](=O)[O-])c1 ?
RORg inh: 27.9%; Luc counter: 0.7%; Gal4-VP16 FLuc: -2.6%

How did COc1ccccc1NC(=S)NNC(=O)c1cc(C)nn1C do in these assays?
RORg inh: -4.8%; Luc counter: -2.7%; Gal4-VP16 FLuc: 14.3%

Results for CCOc1cccc2sc(Nc3nc4ccc(NC(C)=O)cc4s3)nc12 ?
RORg inh: 3.55µM*; Luc counter: 0.8%; Gal4-VP16 FLuc: 3.98µM*
